# Measurements as given in PubChem BioAssay (Tox21).
# Results filed as inconclusive are left out. A call without a number means that no potency is given here. Unmarked numbers belong to inactive results. Activity calls are given as the source filed them. Calls follow the shape of the dose curve; as a rule, active = well fitted cell-killing curve with a large enough effect in the repeat runs; inconclusive = weak or mixed curves, or effect the other way; inactive = flat fitted curve, though single readings scatter.
# Experiment: cAMP Responsive Elements (CRE) small molecule antagonists, cell-based qHTS assay: qHTS cell viability counter screen (AID 2060913); also: nearly all actives have a fitted effect of over 40% in size
# Conditions: CRE-bla HEK293T viability, CellTiter-Glo luminescence, 5 h; series mostly up to 92.4 µM
# From the text: U.S. Tox21 Program National Center for Advancing Translational Sciences [NCATS] Division of Preclinical Innovation [DPI] U.S. Environmental Protection Agency [EPA] National Institutes of Environmental Health Sciences [NIEHS] National Toxicology Program [NTP] U.S. Food and Drug Administration [FDA] Tox21 Assay Overview: CREB (cyclic-AMP Responsive Element Binding Protein) is a cellular transcription factor. It binds to certain DNA sequences called cAMP Responsive Elements (CRE) and regulates the transcription of the genes. […] This cell line can be used to find agonists/antagonists of the cyclic AMP signaling pathway. The activation of the report gene under culture conditions can be detected by fluorescence intensity. This cell line has been used to screen the Tox21 10K compound library to identify agonists that induce oxidative stress. The cytotoxicity of the Tox21 compound library against the CRE-bla cell line was tested in parallel by measuring the cell viability using CellTiter-Glo assay (Promega, Madison, WI) in the same wells.
# Tox21 Assay Protocol Summary: CRE-bla Hek 293T cells were suspended in assay medium (DMEM containing 10% dialyzed FBS, 0.1 mM NEAA, 1 mM sodium pyruvate and 25 mM HEPES) and dispensed at 2,000 cells/4 uL /well into 1536-well black wall/clear bottom plates using a Multidrop Combi (ThermoFisher Scientific, Waltham, MA) dispenser. After the assay plates were incubated at 37 C/5% CO2 for 18 hrs, 23 nL of compounds dissolved in DMSO, positive controls or DMSO only was transferred to the assay plate by a pintool workstation (Kalypsys, San Diego, CA), followed by addition of 1 uL of 1.25uM NKH477 (0.25 uM as final concentration) in assay medium using a Flying Reagent Dispenser (Aurora Discovery, San Diego, CA). The plates were incubated at 37 C and 5% CO2 for 3 hrs. Then 1 uL of LiveBLAzer B/G FRET substrate (Invitrogen, Carlsbad, CA) was added to each well using Bioraptr Flying Reagent Dispenser (FRD, Aurora Discovery, San Diego, CA). The plates were incubated at room temperature for 2 h, then fluorescence intensities were measured using an Envision plate reader (PerkinElmer, Shelton, CT) at Excitation 405nm, Emission 460nm and 530nm. The % activity was determined from the ratio of 460nm/530nm. For cell viability readout that measures cytotoxicity, 4 uL /well of CellTiter-Glo reagent was added into the assay plates using Bioraptr FRD. After 30 min incubation at room temperature, the luminescence intensity in the assay plates was measured using a ViewLux (PerkinElmer, Shelton, CT) plate reader.
SMILES,Potency,"viability change, negative = cytotoxic"
O=C(O)c1ccc(C(=O)O)c(C(=O)O)c1,inactive,–
CC(C)(CCl)c1ccccc1,inactive,–
CC(C)NC[C@@H](O)COc1cccc2ccccc12,inactive,–
CCCN(C1CCN(C(=O)C2CCNCC2)CC1)[C@@H]1CCc2ccc(OC)cc2C1,inactive,–
C1CCCNCC1,inactive,–
CO[Si](OC)(OC)OC,inactive,–
CCCCCCCCc1ccc(Nc2ccc(CCCCCCCC)cc2)cc1,inactive,–
C=Cc1ccc(C=C)cc1,inactive,–
C[C@]12CCC(=O)C=C1CC[C@@H]1[C@@H]2CC[C@@]2(C)[C@H]1CC[C@]2(O)C(=O)CO,inactive,–
CCC(C)(C)CC,inactive,–
O=C(O)CCCC(=O)O,inactive,–
Oc1ccc(Sc2ccc(O)cc2)cc1,inactive,–
CCC(OCCCOC)OC(C)=O (stereo not given),inactive,–
CC(O)COC(C)(C)C (stereo not given),inactive,–
CN(C)CCOC1=Cc2ccccc2Sc2ccc(Cl)cc21,inactive,–
Cc1occc(=O)c1O,inactive,–
Cc1ccc(=O)n(-c2ccccc2)c1,inactive,–
OCc1cccc(Oc2ccccc2)c1,inactive,–
CCc1nn(CCCN2CCN(c3cccc(Cl)c3)CC2)c(=O)n1CCOc1ccccc1,inactive,–
CC(=O)OC1CC(C)OC(C)O1 (stereo not given),inactive,–

SMILES,Potency,"viability change, negative = cytotoxic"
C=CCOc1ccccc1OCC(O)CNC(C)C (stereo not given),inactive,–
CCN(CC)c1cccc(C)c1,inactive,–
CC(=O)Nc1c(I)c(NC(C)=O)c(I)c(C(=O)O)c1I,inactive,–
Cc1cncc(C)c1,inactive,–
O=C(O)CCCCCCC(=O)O,inactive,–
COc1ccc(Cc2cnc(N)nc2N)cc1OC,inactive,–
Cn1cnc2c1c(=O)[nH]c(=O)n2C,inactive,–
CN1CCN(c2cc3c(nn2)Oc2ccccc2N3C)CC1,–,4.41% [at 18.9 µM]
CC(C)CCCC(C)CCO (stereo not given),inactive,–
CC(O)CNCC(C)O (stereo not given),inactive,–
CCCOc1ccc2nc(NC(=O)OC)[nH]c2c1,inactive,–
CC(CNC1CCCCC1)OC(=O)c1ccccc1 (stereo not given),inactive,–
O=C(O)c1cccc(O)c1,inactive,–
CN1CCCC1=O,inactive,–
O=C1OC(CN2CCOCC2)CN1/N=C/c1ccc([N+](=O)[O-])o1 (stereo not given),inactive,–
CN(C)Cc1cc(C(C)(C)C)c(O)c(C(C)(C)C)c1,inactive,–
CC(=O)OCC(CCn1cnc2cnc(N)nc21)COC(C)=O,inactive,–
CN(c1nccc(=O)[nH]1)C1CCN(c2nc3ccccc3n2Cc2ccc(F)cc2)CC1,inactive,–
CC(=O)CC(=O)Nc1ccc2[nH]c(=O)[nH]c2c1,inactive,–
CC(C)CCCCCCCOC(=O)c1ccc(C(=O)OCCCCCCCC(C)C)c(C(=O)OCCCCCCCC(C)C)c1,inactive,–
